From PubChem BioAssay AID1159580 (chemical genetic matrix, 2015)
Values joined by “and” are separate entries in the source; they are usually repeats but may differ in a detail not shown here. Equal values may be shown once. The whole screen tested about 5,500 compounds, of which about 2,000 (36%) were called active. Not shown: some 18% with an inconclusive outcome. Rule as the data show it: active = normalized growth mostly below about 0.91 (no sharp cut-off); inconclusive = no clear call, values can overlap the other calls; inactive = mostly above about 0.92. The list shows a part of the results.

Experiment: chemical genetic growth profiling, strain panel (AID 1159580);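 also: tested at 20 µM; growth read once vehicle control cultures reached saturation at 30 °C; 1 = growth at the plate median or of vehicle wells; lower values mean less growth of the strain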
Settings: S. cerevisiae deletion strains, growth OD
[1] = locus YHR030C, strain SLT2, hits give low values
[2] = locus YHR079C, strain IRE1, hits give low values
[3] = locus YJL095W, strain BCK1, hits give low values
[4] = locus YJR066W, strain TOR1, hits give low values
[5] = locus YLR113W, strain HOG1, hits give low values
[6] = locus YNL183C, strain NPR1, hits give low values
[7] = locus YOR231W, strain MKK1, hits give low values
[8] = locus YPL256C, strain CLN2, hits give low values

Measured: normalized growth

O=C(O)c1cc(O)c2c(c1)[C@@H]([C@H]1c3cc(C(=O)O)cc(O)c3C(=O)c3c(O[C@H]4O[C@H](CO)[C@@H](O)[C@H](O)[C@H]4O)cccc31)c1cccc(O[C@H]3O[C@H](CO)[C@@H](O)[C@H](O)[C@H]3O)c1C2=O
inactive: locus YAL013W, strain DEP1, hits give low values 1.02 | locus YAL021C, strain ccr4, hits give low values 0.983 | locus YAL026C, strain drs2, hits give low values 1.01 | locus YAL030W, strain snc1, hits give low values 1.02 | locus YBL061C, strain skt5, hits give low values 1.01 | locus YBR009C, strain hhf1, hits give low values 1.04 | locus YBR021W, strain FUR4, hits give low values 1.02 | locus YBR023C, strain chs3, hits give low values 1.02 | locus YBR171W, strain sec66, hits give low values 1.02 | locus YBR229C, strain ROT2, hits give low values 1.01 | locus YBR231C, strain swc5, hits give low values 1.02 | locus YBR279W, strain paf1, hits give low values 1.01 | locus YCL011C, strain gbp2, hits give low values 1.02 | locus YCL016C, strain dcc1, hits give low values 1.02 | locus YCL029C, strain bik1, hits give low values 1 | locus YCL061C, strain MRC1, hits give low values 0.987 | locus YCL069W, strain vba3, hits give low values 1.01 | locus YCR088W, strain abp1, hits give low values 1.02 | locus YDL005C, strain med2, hits give low values 1 | locus YDL035C, strain GPR1, hits give low values 1.02 | locus YDL040C, strain nat1, hits give low values 1.04 | locus YDL074C, strain BRE1, hits give low values 1.04 | locus YDL101C, strain DUN1, hits give low values 1.01 | locus YDL134C, strain PPH21, hits give low values 1.01 | locus YDL185W, strain tfp1, hits give low values 1.01 | locus YDL192W, strain arf1, hits give low values 0.995 | locus YDR001C, strain nth1, hits give low values 1.04 | locus YDR069C, strain doa4, hits give low values 1.01 | locus YDR101C, strain arx1, hits give low values 0.98 | locus YDR137W, strain rgp1, hits give low values 0.953 | locus YDR150W, strain NUM1, hits give low values 1.02 | locus YDR159W, strain sac3, hits give low values 1.02 | locus YDR162C, strain NBP2, hits give low values 1.02 | locus YDR297W, strain sur2, hits give low values 1.02 | locus YDR318W, strain mcm21, hits give low values 1.01 | locus YDR334W, strain swr1, hits give low values 1.05 | locus YDR335W, strain msn5, hits give low values 1.02 | locus YDR388W, hits give low values 1 | locus YDR392W, strain spt3, hits give low values 0.93 | locus YDR502C, strain sam2, hits give low values 0.995 | locus YEL003W, strain gim4, hits give low values 1.02 | locus YEL061C, strain CIN8 (second series), hits give low values 1.05 | locus YEL061C, strain CIN8, hits give low values 1.01 | locus YER015W, strain faa2, hits give low values 1.01 | locus YER016W, strain bim1, hits give low values 1.02 | locus YER110C, hits give low values 1 | locus YER155C, strain BEM2 (second series), hits give low values 1.01 | locus YER155C, strain BEM2, hits give low values 1.01 | locus YER167W, strain BCK2, hits give low values 1.01 | locus YFR010W, strain ubp6, hits give low values 1.02 | locus YGL078C, strain dbp3, hits give low values 0.993 | locus YGL086W, strain mad1, hits give low values 1 | locus YGL167C, strain pmr1, hits give low values 1.03 | locus YGL173C, strain kem1, hits give low values 1.02 | locus YGL227W, strain vid30, hits give low values 1.05 | locus YGL240W, strain doc1, hits give low values 0.989 | locus YGL248W, strain PDE1, hits give low values 1.02 | locus YGL253W, strain hxk2, hits give low values 1.02 | locus YGR135W, strain pre9, hits give low values 1.01 | locus YGR252W, strain gcn5, hits give low values 0.949 | locus YHR013C, strain ard1, hits give low values 1.06 | locus YHR027C, strain rpn1, hits give low values 1.05 | [1] 1.01 and 0.986 | locus YHR079C, strain IRE1 (second series), hits give low values 1 | [2] 0.981 | locus YHR094C, strain hxt1, hits give low values 0.999 | locus YHR129C, strain ARP1, hits give low values 1.01 | locus YHR142W, strain chs7, hits give low values 1.09 | locus YHR200W, strain rpn10, hits give low values 0.991 | locus YIL066C, strain RNR3, hits give low values 1.02 | locus YIL073C, strain SPO22, hits give low values 1.06 | locus YIL125W, strain kgd1, hits give low values 1 | locus YIR030C, strain dcg1, hits give low values 0.999 | locus YJL092W, strain hpr5, hits give low values 1.01 | [3] 1.03 and 0.978 | locus YJL129C, strain trk1, hits give low values 1.04 | locus YJL134W, strain LCB3, hits give low values 1.02 | locus YJL154C, strain vps35, hits give low values 1.02 | locus YJL164C, strain tpk1, hits give low values 1 | locus YJL166W, strain qcr8, hits give low values 0.958 | locus YJL168C, strain set2, hits give low values 1.02 | locus YJL187C, strain SWE1 (second series), hits give low values 1.02 | locus YJL187C, strain SWE1, hits give low values 1.01 | locus YJR043C, strain POL32, hits give low values 1 | [4] 0.934 | locus YKL009W, strain mrt4, hits give low values 1.11 | locus YKL068W, hits give low values 1.01 | locus YKL085W, strain MDH1 (second series), hits give low values 1.03 | locus YKL085W, strain MDH1, hits give low values 1.03 | locus YKL160W, strain elf1, hits give low values 0.993 | locus YKR001C, strain vps1, hits give low values 1.02 | locus YKR026C, strain gcn3, hits give low values 1.02 | locus YLL001W, strain dnm1, hits give low values 1.02 | locus YLL026W, hits give low values 1.02 | locus YLL041C, strain sdh2, hits give low values 1.01 | locus YLR027C, strain aat2, hits give low values 1.02 | locus YLR039C, strain RIC1, hits give low values 1.03 | locus YLR058C, strain SHM2, hits give low values 1.01 | locus YLR102C, strain apc9, hits give low values 1 | [5] 1.01 | locus YLR221C, strain rsa3, hits give low values 0.986 | locus YLR258W, strain gsy2, hits give low values 0.99 | locus YLR262C, strain YPT6 (second series), hits give low values 0.979 | locus YLR262C, strain YPT6, hits give low values 1.1 | locus YLR268W, strain sec22, hits give low values 0.998 | locus YLR320W, strain mms22, hits give low values 1.03 | locus YLR330W, strain CHS5, hits give low values 1.01 | locus YLR342W, strain FKS1 (second series), hits give low values 0.985 | locus YLR342W, strain FKS1, hits give low values 1.04 | locus YLR370C, strain arc18, hits give low values 1 | locus YLR371W, strain rom2, hits give low values 0.999 | locus YLR384C, strain iki3, hits give low values 1.02 | locus YLR418C, strain cdc73, hits give low values 0.993 | locus YML016C, strain PPZ1, hits give low values 1.01 | locus YML032C, strain rad52, hits give low values 0.998 | locus YML120C, strain ndi1, hits give low values 1.01 | locus YML124C, strain tub3, hits give low values 0.997 | locus YMR058W, strain fet3, hits give low values 1.03 | locus YMR078C, strain ctf18, hits give low values 1 | locus YMR125W, strain sto1, hits give low values 1.02 | locus YMR129W, hits give low values 1.04 | locus YMR205C, strain PFK2, hits give low values 0.958 | locus YMR223W, strain ubp8, hits give low values 0.997 | locus YMR231W, strain pep5, hits give low values 1.01 | locus YMR307W, strain GAS1, hits give low values 1 | locus YNL067W, strain RPL9B, hits give low values 1.01 | locus YNL071W, strain lat1, hits give low values 1.03 | locus YNL128W, strain TEP1, hits give low values 1.05 | locus YNL153C, strain GIM3, hits give low values 1 | [6] 0.937 | locus YNL209W, strain ssb2, hits give low values 1.01 | locus YNL233W, strain BNI4, hits give low values 1.01 | locus YNL248C, strain rpa49, hits give low values 1 | locus YNL250W, strain rad50, hits give low values 1.02 | locus YNL271C, strain bni1, hits give low values 1 | locus YNL298W, strain CLA4, hits give low values 0.993 | locus YNL307C, strain MCK1, hits give low values 1.01 | locus YNL322C, strain KRE1 (second series), hits give low values 1.02 | locus YNR049C, strain mso1, hits give low values 1.05 | locus YNR052C, strain pop2, hits give low values 0.978 | locus YOL006C, strain TOP1, hits give low values 1.04 | locus YOL012C, strain htz1 0.926 | locus YOL147C, strain pex11, hits give low values 1 | locus YOR001W, strain rrp6, hits give low values 1.04 | locus YOR061W, strain CKA2, hits give low values 1.02 | locus YOR069W, strain VPS5, hits give low values 1.02 | locus YOR083W, strain WHI5, hits give low values 0.957 | locus YOR106W, strain vam3, hits give low values 0.979 | locus YOR136W, strain idh2, hits give low values 1.01 | locus YOR144C, strain elg1, hits give low values 1.01 | locus YOR184W, strain ser1, hits give low values 1.02 | [7] 0.988 | locus YOR265W, strain rbl2, hits give low values 1.01 | locus YOR270C, strain vph1, hits give low values 1.05 | locus YOR290C, strain snf2, hits give low values 0.997 | locus YOR316C, strain cot1, hits give low values 1 | locus YPL051W, strain arl3, hits give low values 0.995 | locus YPL055C, strain LGE1, hits give low values 1.01 | locus YPL078C, strain atp4, hits give low values 0.979 | locus YPL106C, strain sse1, hits give low values 0.977 | locus YPL240C, strain hsp82, hits give low values 0.993 | locus YPL241C, strain CIN2, hits give low values 1.02 | [8] 1.03 | locus YPR119W, strain clb2, hits give low values 1 | locus YPR141C, strain kar3, hits give low values 1 | locus YPR163C, strain tif3, hits give low values 1.01 | locus YPR167C, strain met16, hits give low values 0.99 | strain wtn01, hits give low values 1.01
active: locus YDR195W, strain ref2 1.17 [resistant] | locus YEL037C, strain rad23, hits give low values 1.09 [resistant] | locus YJL095W, strain BCK1 (second series), hits give low values 1.12 [resistant] | locus YLR357W, strain rsc2, hits give low values 1.28 [resistant] | locus YOR070C, strain gyp1, hits give low values 1.08 [resistant] | locus YOR080W, strain dia2, hits give low values 1.13 [resistant]

O=C(O)c1cc(O)c2c(c1)[C@@H]([C@@H]1c3cc(C(=O)O)cc(O)c3C(=O)c3c(O[C@H]4O[C@H](CO)[C@@H](O)[C@H](O)[C@H]4O)cccc31)c1cccc(O[C@H]3O[C@H](CO)[C@@H](O)[C@H](O)[C@H]3O)c1C2=O
inactive: [1] 1.09 | [2] 1.08 | [3] 1.02 | [4] 1 | [5] 1.06 | [6] 1.02 | [7] 1.05 | [8] 1.08
